# Results: PubChem BioAssay (EPA / NIEHS)
# Records with an inconclusive call do not appear. Calls of active or inactive are those of the source. How the source made its calls, unless noted: active means hit-call score of the fitted dose curve at least 0.9, where 1 is the maximum; inactive means score below 0.9.
# How the values were obtained:
# SERPINA7 (gene 6906) = experiment: CCTE_GLTED_hTBG: CCTE's human Thyroxine-binding Globulin (TBG) Inhibition Assay, Great Lakes Toxicology and Ecology Division (GLTED) Lab (AID 2284343; active means hit-call score of the fitted dose curve at least 0.9, where 1 is the maximum;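 further: active chemicals lower fluorescence versus DMSO baseline by displacing probe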)
# Summary of the method: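 Human TBG incubated 2 h with test chemical; displacement of ANSA probe read by fluorescence, 380 nm excitation/475 nm emission. Loss of signal relative to DMSO.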
# [1] = system: SRY-box transcription factor 2 (SOX2) Protein Expression, Deisenroth Lab, SOX2 (gene 6657); experiment: CCTE_Deisenroth_DEVTOX-GLR_legacy_Sox2: (Legacy) CCTE's DevTox GLR-Endo Assay Evaluation of SRY-box transcription factor 2 (SOX2) Protein Expression, Deisenroth Lab (AID 2284346)
# Summary of the method: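 RUES2-GLR human pluripotent cells were differentiated for 48 h with two chemical doses 24 h apart, over 1 nM-200 uM. Sox2+ cells were those above 5x BMAD of the endoderm-control median; percent Sox2+ minus the 0.2% DMSO median was used, from n=4 replicates.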
# [2] = system: SRY-box transcription factor 17 (SOX17) Protein Expression, Deisenroth Lab, SOX17 (gene 64321); experiment: CCTE_Deisenroth_DEVTOX-GLR_Endo_SOX17: CCTE's DevTox GLR-Endo Assay Evaluation of SRY-box transcription factor 17 (SOX17) Protein Expression, Deisenroth Lab (AID 2284413)
# Procedure: CCTE_Deisenroth_DEVTOX-GLR_Endo assay is a cell-based, multiplex-readout assay that uses RUES2-GLR, a human pluripotent cell line, with measurements taken at 48 hours after chemical dosing in a 384-well microplateCCTE_Deisenroth_DEVTOX-GLR_Endo_SOX17 is 1 of 4 assay components calculated from the CCTE_Deisenroth_DEVTOX-GLR_Endo assay and it measures the percentage of cells in an endoderm state. Using a type of inducible fluorescent protein reporter, gain-of-signal activity can be used to understand changes in gene expression with fluorescent microscopy. The percentage of SOX17+ cells are determined by calculating the number of SOX17+ cells divided by the cell count. To generalize the intended target to other relatable targets, this assay component is annotated to the transcription factor intended target family, where the subfamily is SRY-related HMG-box.Data from the assay component CCTE_Deisenroth_DEVTOX-GLR_Endo_SOX17 was analyzed as 1 assay endpoint. The endpoint is the percent change in SOX17+ cell population relative to the 0.2% DMSO control in the CCTE_Deisenroth_DEVTOX-GLR_Endo assay. This assay endpoint can be referred to as a primary readout since this assay has produced multiple assay endpoints where this one serves as a measure of endoderm differentiation.
# (§1) All assay protocols are aligned to the DevTox GLR-Endo assay workflow. Cells are seeded into 384-well microplates for 24 hours prior to initiating differentiation in defined media for a total duration of 48 hours. A total of two chemical exposures are administered in 24-hour intervals during the 48-hour differentiation period. At the assay termination point, cells are fixed and stained with a fluorescent dye demarcating the nucleus. High-content imaging is used to acquire brightfield and fluorescent channel images across 5 fields per well. Cell identification and mean biomarker fluorescence intensities are calculated with image analysis software to determine the total cell counts for viability assessment and the biomarker expression frequency for each lineage-dependent assay. A typical experimental design tests a 10-point concentration series (1 nM - 200 uM) for 28 compounds in single technical replicate. Assay plate controls include non-differentiated pluripotent cells (baseline control), lineage-specific differentiated cells (differentiation control), and DMSO solvent exposed differentiated cells (solvent control). Experiments typically comprise a minimum of four experimental replicates (n=4).
# [3] = CCTE_Deisenroth_DEVTOX-GLR_Endo_CellCount: Viability Assessment in CCTE's DevTox GLR-Endo Assay, Deisenroth Lab (AID 2284420)
# Summary of the method: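 Human pluripotent RUES2-GLR line; 24 h pre-seed; 48 h endoderm-directed differentiation; 2 doses, q24h; 10 conc., 1 nM - 200 uM; fix + nuclear dye; 5 fields/well imaged; readout = nuclei count, % change vs 0.2% DMSO; n=4.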
# [4] = system: SRY-box transcription factor 17 (SOX17) Protein Expression, Deisenroth Lab, SOX17 (gene 64321); experiment: CCTE_Deisenroth_DEVTOX-GLR_Pluri_SOX17: CCTE's DevTox GLR-Pluri Assay Evaluation of SRY-box transcription factor 17 (SOX17) Protein Expression, Deisenroth Lab (AID 2284427; active means hit-call score of the fitted dose curve at least 0.9, where 1 is the maximum)
# Summary of the method: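 Human RUES2-GLR pluripotent line; 24 h seeding, 48 h defined-media differentiation, 2 doses q24h, 10 conc 1 nM - 200 uM. Fix, nuclear stain, image 5 fields/well. Endpoint = %SOX17+ minus 0.2% DMSO; n=4.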
# [5] = system: SRY-box transcription factor 2 (SOX2) Protein Expression, Deisenroth Lab, SOX2 (gene 6657); experiment: CCTE_Deisenroth_DEVTOX-GLR_Pluri_SOX2: CCTE's DevTox GLR-Pluri Assay Evaluation of SRY-box transcription factor 2 (SOX2) Protein Expression, Deisenroth Lab (AID 2284428)
# Summary of the method: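 Steps: seed RUES2-GLR cells for 24 h; start 48 h differentiation in defined media; dose test chemicals at 0 and 24 h (1 nM–200 uM); fix, stain nuclei, image; compute SOX2+ percentage against 0.2% DMSO wells.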
# [6] = system: Brachyury (BRA) Protein Expression, Deisenroth Lab, TBXT (gene 6862); experiment: CCTE_Deisenroth_DEVTOX-GLR_Pluri_BRA: CCTE's DevTox GLR-Pluri Assay Evaluation of Brachyury (BRA) Protein Expression, Deisenroth Lab (AID 2284429; active means hit-call score of the fitted dose curve at least 0.9, where 1 is the maximum)
# Summary of the method: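 RUES2-GLR human pluripotent cells differentiated 48 hours with two chemical exposures 24 hours apart, 10-point series 1 nM–200 uM. Fixed, nuclear-stained, imaged; endpoint is percent BRA+ cells minus 0.2% DMSO control.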
# [7] = system: SRY-box transcription factor 2 (SOX2) Protein Expression, Deisenroth Lab, SOX2 (gene 6657); experiment: CCTE_Deisenroth_DEVTOX-GLR_Endo_SOX2: CCTE's DevTox GLR-Endo Assay Evaluation of SRY-box transcription factor 2 (SOX2) Protein Expression, Deisenroth Lab (AID 2284412; active means hit-call score of the fitted dose curve at least 0.9, where 1 is the maximum)
# Summary of the method: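 RUES2-GLR human pluripotent cells were seeded 24 h, then differentiated 48 h with two chemical exposures 24 h apart. Cells were fixed, nuclei stained and imaged by high-content microscopy. Endpoint is %SOX2+ cells over cell count, minus 0.2% DMSO control; 10-point series 1 nM–200 uM.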
# [8] = system: Brachyury (BRA) Protein Expression, TBXT (gene 6862); experiment: CCTE_Deisenroth_DEVTOX-GLR_Endo_BRA: CCTE's DevTox GLR-Endo Assay Evaluation of Brachyury (BRA) Protein Expression, Deisenroth Lab (AID 2284417)
# Procedure: CCTE_Deisenroth_DEVTOX-GLR_Endo assay is a cell-based, multiplex-readout assay that uses RUES2-GLR, a human pluripotent cell line, with measurements taken at 48 hours after chemical dosing in a 384-well microplateCCTE_Deisenroth_DEVTOX-GLR_Endo_BRA is 1 of 4 assay components calculated from the CCTE_Deisenroth_DEVTOX-GLR_Endo assay and it measures the percentage of cells in an mesoderm state. Using a type of inducible fluorescent protein reporter, gain-of-signal activity can be used to understand changes in gene expression with fluorescent microscopy. The percentage of BRA+ cells are determined by calculating the number of BRA+ cells divided by the cell count. To generalize the intended target to other relatable targets, this assay component is annotated to the transcription factor intended target family, where the subfamily is T-box protein.Data from the assay component CCTE_Deisenroth_DEVTOX-GLR_Endo_BRA was analyzed as 1 assay endpoint. The endpoint is the percent BRA+ cell population minus the 0.2% DMSO control in the CCTE_Deisenroth_DEVTOX-GLR_Endo assay. Furthermore, this assay endpoint can be referred to as a secondary readout, because this assay has produced multiple assay endpoints where this one serves as a measure of mesoderm differentiation.
# as §1
# [9] = CCTE_Mundy_HCI_iCellGluta_NOG_NeuriteCount: CCTE's Neurite Outgrowth Assay in iCellGluta cells for Neurite Count, Mundy Lab (AID 2284342; active means hit-call score of the fitted dose curve at least 0.9, where 1 is the maximum;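 further: chemical exposure about 48 hours starting 2 hours after plating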)
structure (smiles),measurement,setting,value
O=C(O)c1cc(N=Nc2ccc(S(=O)(=O)Nc3ccccn3)cc2)ccc1O,AC50,SERPINA7 (gene 6906),15.9 µM (active)
same,outcome,[1],inactive
same,outcome,[2],inactive
same,outcome,[3],inactive
same,outcome,[4],inactive
same,AC50,[5],100 µM (active)
same,outcome,[6],inactive
C[C@](N)(Cc1ccc(O)c(O)c1)C(=O)O,outcome,[1],inactive
same,outcome,[7],inactive
same,outcome,[2],inactive
same,outcome,[8],inactive
same,outcome,[3],inactive
same,AC50,[5],0.308 µM (active)
same,AC50,[6],153 µM (active)
NC(=O)NO,outcome,[1],inactive
same,outcome,[2],inactive
same,outcome,[8],inactive
same,AC50,[3],61.3 µM (active)
same,outcome,[4],inactive
same,outcome,[5],inactive
same,outcome,[6],inactive
CC[C@H](C)C(=O)O[C@H]1C[C@@H](C)C=C2C=C[C@H](C)[C@H](CC[C@@H]3C[C@@H](O)CC(=O)O3)[C@H]21,AC50,[1],41.7 µM (active)
same,AC50,[7],62.1 µM (active)
same,AC50,[2],6.57 µM (active)
same,AC50,[8],54.2 µM (active)
same,AC50,[3],2.81 µM (active)
same,AC50,[4],100 µM (active)
same,AC50,[5],14.5 µM (active)
same,AC50,[6],20.8 µM (active)
Cn1c(=O)c2c(ncn2C)n(C)c1=O,outcome,[1],inactive
same,AC50,[7],33.8 µM (active)
same,outcome,[2],inactive
same,outcome,[8],inactive
same,outcome,[3],inactive
same,outcome,[5],inactive
CC[C@H]1OC(=O)[C@H](C)[C@@H](O[C@H]2C[C@@](C)(OC)[C@@H](O)[C@H](C)O2)[C@H](C)[C@@H](O[C@@H]2O[C@H](C)C[C@H](N(C)C)[C@H]2O)[C@](C)(O)C[C@@H](C)C(=O)[C@H](C)[C@@H](O)[C@]1(C)O,outcome,[9],inactive
Oc1ccc2c(c1)-c1ccccc1C2,AC50,SERPINA7 (gene 6906),19.4 µM (active)
Nc1ccc(Nc2ccccc2)cc1,AC50,SERPINA7 (gene 6906),50 µM (active)
O=C(O)c1cccc(Oc2ccccc2)c1,AC50,SERPINA7 (gene 6906),19.2 µM (active)
O=P(OC(CCl)CCl)(OC(CCl)CCl)OC(CCl)CCl,outcome,[9],inactive
same,AC50,SERPINA7 (gene 6906),3.27 µM (active)
O=C1CCC(N2C(=O)c3ccccc3C2=O)C(=O)N1 (stereo not drawn),outcome,[1],inactive
same,AC50,[2],1.56 µM (active)
same,outcome,[8],inactive
same,outcome,[3],inactive
same,outcome,[5],inactive
same,outcome,[6],inactive
Nc1nc2ncc(CNc3ccc(C(=O)N[C@@H](CCC(=O)O)C(=O)O)cc3)nc2c(=O)[nH]1,outcome,[1],inactive
same,outcome,[7],inactive
same,outcome,[2],inactive
same,outcome,[8],inactive
same,outcome,[3],inactive
same,outcome,[5],inactive
